The panel holds about 83,000 compounds, 20% with a hit somewhere; the sample as a whole holds those more often.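 Each cell line was grown in a 96-well plate and treated with one concentration of compound for 48 hours. Values below 10 were considered active.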 Active and inactive are the calls of the source.
Tests used:
Assay in all cases: NCI-60 one-dose screen, 48 h (100 = growth as untreated, 0 = no growth, -100 = all killed)
NCI-H322M lung = conditions: 10 µM unless noted
HOP-62 NSCLC = conditions: 10 µM unless noted
NCI-H522 lung = conditions: 10 µM
A549/ATCC NSCLC = conditions: 10 µM unless noted
786-0 renal = conditions: 10 µM unless noted
COLO 205 colon = conditions: 10 µM unless noted
NCI-H460 lung = conditions: 10 µM unless noted
HOP-92 NSCLC = conditions: 10 µM unless noted

Measured: growth

COc1ccc(OC2=C(C#N)C(=N)N3c4ccccc4Sc4ccccc4C3N2)cc1 (configuration not stated)
inactive: NCI-H322M lung 97.5% | HOP-62 NSCLC 79.9% | NCI-H522 lung 97.8% | A549/ATCC NSCLC 104% | 786-0 renal 105% | COLO 205 colon 103%

COCCOC1=C(Cl)C(=O)c2ccccc2C1=O
active: HOP-92 NSCLC -17.3%
inactive: HOP-62 NSCLC 45.5% | NCI-H460 lung 14.3% | 786-0 renal 81.8% | COLO 205 colon 35.4%

CC(=O)Nc1ccccc1-c1n[nH]c(=O)[nH]c1=O
inactive: NCI-H322M lung 105% | NCI-H460 lung 104% | A549/ATCC NSCLC 116% | 786-0 renal 98.4% | COLO 205 colon 115%
active: HOP-92 NSCLC -10.8%

CC(C)(C)CC(C)(C)N(CSc1ccc(Cl)cc1)CSc1ccc(Cl)cc1
active: NCI-H522 lung -4.63%
inactive: HOP-62 NSCLC 83.4% | NCI-H460 lung 42.9% | HOP-92 NSCLC 23.3% | A549/ATCC NSCLC 10.6% | 786-0 renal 41% | COLO 205 colon 75.6%

CC1(C)N=C(N)N=C(N)N1c1cccc(OCCOc2cccc([N+](=O)[O-])c2)c1
active: NCI-H522 lung 7.73%
inactive: HOP-62 NSCLC 93% | NCI-H460 lung 19% | HOP-92 NSCLC 86.4% | A549/ATCC NSCLC 20.4% | 786-0 renal 81.7% | COLO 205 colon 35%

CC1(C)N=C(N)N=C(N)N1c1cccc(/C=C/C=C/c2cccc([N+](=O)[O-])c2)c1
inactive: HOP-62 NSCLC 104% | NCI-H460 lung 21.3% | HOP-92 NSCLC 70.7% | NCI-H522 lung 27.6% | A549/ATCC NSCLC 28.2% | 786-0 renal 91.9% | COLO 205 colon 29.7%

COc1ccc(C(=O)C2=CC(=O)C(=O)C2)cc1OC
inactive: HOP-62 NSCLC 94.1% | NCI-H460 lung 103% | HOP-92 NSCLC 95.9% | NCI-H522 lung 86.6% | A549/ATCC NSCLC 106% | 786-0 renal 101% | COLO 205 colon 112%

CSc1nnc(-c2sc3nnc(-c4ccccc4)c(-c4ccccc4)c3c2O)o1
inactive: HOP-62 NSCLC 71.1% | NCI-H460 lung 56.7% | NCI-H522 lung 96.6% | A549/ATCC NSCLC 80.5% | 786-0 renal 88.7% | COLO 205 colon 110%

CCN(CC)CCCNc1ccc(C)c2sc3ccccc3c(=O)c12
inactive: NCI-H322M lung 57.2% | HOP-62 NSCLC 40.9% | HOP-92 NSCLC 25.3% | NCI-H522 lung 54.4% | A549/ATCC NSCLC 19.1% | 786-0 renal 32.5%
active: COLO 205 colon -70.2%

O=C(Nc1ccc(Cl)c(Cl)c1)NC(CO)(CO)CO
inactive: NCI-H460 lung 103% | HOP-92 NSCLC 79.9% | NCI-H522 lung 88.7% | A549/ATCC NSCLC 97.4% | 786-0 renal 92.3% | COLO 205 colon 106%

Clc1ccc(Nc2nc(Nc3ccccc3)nc(Nc3ccc(-c4cc(-c5ccc(Cl)cc5)on4)cc3)n2)cc1
active: NCI-H460 lung 7.19%
inactive: NCI-H322M lung 77.6% | NCI-H522 lung 26.2% | A549/ATCC NSCLC 38.9% | 786-0 renal 53.9% | COLO 205 colon 69.8%

Cn1c(=O)c(S(=O)(=O)c2ccccc2)cc2ccc3c(cnn3-c3ccc(Cl)cc3)c21
active: NCI-H522 lung -18.9%
inactive: HOP-62 NSCLC 87.3% | NCI-H460 lung 80.7% | HOP-92 NSCLC 39.8% | A549/ATCC NSCLC 65.5% | 786-0 renal 51.3% | COLO 205 colon 100%

CSC1=CC(=O)c2ccccc2C1=O
inactive: NCI-H322M lung 107% | NCI-H460 lung 95.6% | NCI-H522 lung 18.5% | A549/ATCC NSCLC 99.1% | 786-0 renal 106% | COLO 205 colon 101%
active: HOP-92 NSCLC -29%

O=C(Nc1ccc(Cl)c(Cl)c1)OCn1ncc2ccc([N+](=O)[O-])cc21
inactive: HOP-62 NSCLC 71.6% | NCI-H460 lung 99.8% | HOP-92 NSCLC 62.6% | NCI-H522 lung 49.4% | A549/ATCC NSCLC 82.8% | 786-0 renal 83.3% | COLO 205 colon 93.2%

CCCCCCCC/C=C\CCCCCCCCOc1cccc(CC(=O)NCC[N+]2(C)CCCC2)c1
inactive: HOP-62 NSCLC 69.5% | NCI-H460 lung 54.3% | HOP-92 NSCLC 92.7% | NCI-H522 lung 68.6% | A549/ATCC NSCLC 95% | 786-0 renal 93.9%

Cc1nn(-c2ccccc2)c2nc3nc4c(c(N)c3c(-c3ccc(Cl)cc3)c12)CCCC4
inactive: HOP-62 NSCLC 106% | NCI-H460 lung 97.4% | HOP-92 NSCLC 84.4% | NCI-H522 lung 90.6% | A549/ATCC NSCLC 94.4% | 786-0 renal 86.9% | COLO 205 colon 94.4%

NC(=O)c1cc(I)ccc1NC(=O)COc1ccccc1
inactive: HOP-62 NSCLC 21.7% | A549/ATCC NSCLC 18.3% | 786-0 renal 33.7% | COLO 205 colon 12.2%
active: NCI-H460 lung 6.3% | NCI-H522 lung 0.734%

O=C(c1ccccc1)C(Br)C(Br)c1cccc([N+](=O)[O-])c1 (configuration not stated)
inactive: NCI-H322M lung 101% | NCI-H460 lung 90.2% | HOP-92 NSCLC 65.1% | A549/ATCC NSCLC 92.7% | 786-0 renal 90.1%
active: NCI-H522 lung -68.8% | COLO 205 colon -95%

Cc1nc2cc(Nc3nc(N4CCOCC4)nc(N4CCN(C)CC4)n3)ccc2n1Cc1ccccc1
inactive: HOP-62 NSCLC 95% | NCI-H460 lung 107% | HOP-92 NSCLC 82.9% | NCI-H522 lung 92.6% | A549/ATCC NSCLC 102% | 786-0 renal 97.5% | COLO 205 colon 111%

Fc1ccccc1Nc1ccc2nnc(-c3ccncc3)n2n1
inactive: NCI-H322M lung 104% | HOP-62 NSCLC 106% | NCI-H460 lung 103% | A549/ATCC NSCLC 103% | 786-0 renal 101% | COLO 205 colon 106%
active: NCI-H522 lung -74.5%

OB(O)c1ccccc1
inactive: NCI-H322M lung 111% | NCI-H460 lung 110% | HOP-92 NSCLC 112% | NCI-H522 lung 103% | A549/ATCC NSCLC 98.5% | 786-0 renal 103% | COLO 205 colon 116%

COc1nc2c(cc1S(=O)(=O)c1ccccc1)CCc1c-2cnn1-c1ccccc1Cl
inactive: HOP-62 NSCLC 69.9% | NCI-H460 lung 67% | NCI-H522 lung 15.3% | A549/ATCC NSCLC 47.1% | 786-0 renal 51.6%
active: HOP-92 NSCLC -1.3%

CC(=O)Nc1ccc(S(=O)(=O)N/N=C\c2ccc(Cl)c(Cl)c2)cc1
inactive: HOP-62 NSCLC 100% | NCI-H460 lung 101% | HOP-92 NSCLC 72.1% | A549/ATCC NSCLC 93.8% | 786-0 renal 113% | COLO 205 colon 109%

Cc1cc(=O)oc2c1ccc1oc(C(=O)c3ccccc3)c(C)c12
inactive: NCI-H322M lung 112% | NCI-H460 lung 85% | HOP-92 NSCLC 105% | A549/ATCC NSCLC 93.8% | 786-0 renal 99.5% | COLO 205 colon 93.5%

CCCOC(=O)c1ccc2c(c1)[N+](=O)C(C(=O)c1ccccc1)=C(C(F)(F)F)[N+]2=O
active: HOP-62 NSCLC -96.5% | NCI-H460 lung -69.9% | NCI-H522 lung -92.6% | A549/ATCC NSCLC -88.1% | 786-0 renal -81.2% | COLO 205 colon -92.3%

CCCCCCCCCCCCCCCC[N+]1(C)CCOCC1
active: NCI-H460 lung 4.21% | HOP-92 NSCLC -15.3% | NCI-H522 lung -24.8% | 786-0 renal 5.35% | COLO 205 colon -92.3%
inactive: NCI-H322M lung 37.1% | A549/ATCC NSCLC 24.3%

Cc1ccc(C(=O)Nc2ccccc2N)cc1
inactive: NCI-H322M lung 71.6% | HOP-62 NSCLC 92.2% | NCI-H460 lung 66% | NCI-H522 lung 70% | A549/ATCC NSCLC 90.8% | 786-0 renal 75.4% | COLO 205 colon 94.6%

Cc1nc2cc(Nc3nc(Nc4ccc(F)cc4)nc(-c4cccs4)n3)ccc2n1Cc1ccccc1
inactive: HOP-62 NSCLC 92.3% | NCI-H460 lung 39.6% | HOP-92 NSCLC 22% | NCI-H522 lung 53.5% | A549/ATCC NSCLC 43.1% | 786-0 renal 37.5% | COLO 205 colon 56.8%

CCCCC(=O)N/N=C/c1cc(I)cc(I)c1O
inactive: HOP-62 NSCLC 42.5% | NCI-H460 lung 28.1% | HOP-92 NSCLC 48.7% | NCI-H522 lung 60.5% | A549/ATCC NSCLC 46.6% | 786-0 renal 56.9% | COLO 205 colon 57%

Cc1nc2cc(Nc3nc(NCCN)nc(Nc4ccc(F)cc4)n3)ccc2n1Cc1ccccc1
inactive: HOP-62 NSCLC 79.1% | NCI-H460 lung 82.6% | HOP-92 NSCLC 48.5% | NCI-H522 lung 85.9% | A549/ATCC NSCLC 83.9% | 786-0 renal 82.4% | COLO 205 colon 82%
